In publication PMC5540273 (PLoS ONE, 2017):

Assays:
Conditions in all cases: concentration: 1 μM, replicates: in singlicate; n = 1
CSK = test system: CSK
CSNK1A1L = test system: CSNK1A1L
CSNK1A1 = test system: CSNK1A1
CSNK1D = test system: CSNK1D
CSNK1E = test system: CSNK1E
CSNK1G1 = test system: CSNK1G1
CSNK1G2 = test system: CSNK1G2
CSNK1G3 = test system: CSNK1G3
CSNK2A1 = test system: CSNK2A1
CSNK2A2 = test system: CSNK2A2
CTK = test system: T1, CTK
T1 construct: gene MATK

DAPK1 = test system: DAPK1
DAPK2 = test system: DAPK2
DAPK3 = test system: DAPK3
DCAMKL1 = test system: T2, DCAMKL1
T2 construct: gene DCLK1

DCAMKL2 = test system: T3, DCAMKL2
T3 construct: gene DCLK2

DCAMKL3 = test system: T4, DCAMKL3
T4 construct: gene DCLK3

DDR1 = test system: DDR1
DDR2 = test system: DDR2
DLK = test system: T5, DLK
T5 construct: gene MAP3K12
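Further: KINOMEscan kinase panel screen.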

| Structure (SMILES) | %Inh (CSK) | %Inh (CSNK1A1L) | %Inh (CSNK1A1) | %Inh (CSNK1D) | %Inh (CSNK1E) | %Inh (CSNK1G1) | %Inh (CSNK1G2) | %Inh (CSNK1G3) | %Inh (CSNK2A1) | %Inh (CSNK2A2) | %Inh (CTK) | %Inh (DAPK1) | %Inh (DAPK2) | %Inh (DAPK3) | %Inh (DCAMKL1) | %Inh (DCAMKL2) | %Inh (DCAMKL3) | %Inh (DDR1) | %Inh (DDR2) | %Inh (DLK) |
| --- | --- | --- | --- | --- | --- | --- | --- | --- | --- | --- | --- | --- | --- | --- | --- | --- | --- | --- | --- | --- |
| CS(=O)(=O)CCNCc1nc(-c2ccc3ncnc(Nc4ccc5c(cnn5Cc5ccccc5)c4)c3c2)cs1.Cl.Cl [GW569716] | 0% | 0% | 0% | 2% | 21% | 1% | 0% | 3% | 0% | 37% | 0% | 0% | 0% | 0% | 9% | 0% | 4% | 0% | 24% | 53% |
| COc1ccc2cc(-c3nc(-c4ccccc4C(C)C)[nH]c3-c3ccncc3)ccc2c1 [SB-660566] | 0% | 20% | 0% | 22% | 34% | 10% | 0% | 0% | 0% | 2% | 0% | 0% | 0% | 8% | 1% | 0% | 23% | 90.5% | 6% | 18% |
| Cc1c(Cn2c3ccccc3n3c(=O)cc(N4CCOCC4)nc23)cccc1C(F)(F)F [GSK2306394] | 0% | 0% | 19% | 10% | 12% | 9% | 43% | 17% | 6% | 14% | 10% | 12% | 4% | 0% | 0% | 0% | 0% | 19% | 0% | 0% |
| Cn1cnc2c(N)ncnc21 [SKF-97623] | 0% | 22% | 1% | 0% | 8% | 0% | 70% | 0% | 0% | 0% | 0% | 100% | 0% | 0% | 0% | 0% | 11% | 0% | 30% | 6% |
| Fc1ccc(-c2nc3n(c2-c2ccncc2)CCS3)cc1 [GI98581] | 0% | 30% | 84% | 95.3% | 98.2% | 14% | 17% | 32% | 10% | 6% | 0% | 0% | 0% | 0% | 0% | 21% | 30% | 54% | 54% | 26% |
| COC(=O)C(Cc1ccccc1)NC(=O)NC1CCN(c2ccnc(Nc3ccc(F)cc3)n2)C1 (stereo not shown) [GSK1379714] | 0% | 2% | 5% | 7% | 7% | 0% | 13% | 11% | 0% | 14% | 0% | 25% | 12% | 28% | 7% | 0% | 8% | 75% | 47% | 48% |
| CNc1cc(-c2ccc3c(N)n[nH]c3c2)nc(N)n1 [GSK2224810] | 4% | 0% | 8% | 9% | 12% | 7% | 0% | 28% | 19% | 22% | 0% | 18% | 17% | 37% | 16% | 0% | 28% | 0% | 13% | 29% |
| CN1c2ccc(-c3ccc(C(N)=O)cc3)cc2-c2[nH]ncc2S1(=O)=O | 0% | 0% | 3% | 1% | 1% | 0% | 0% | 0% | 0% | 1% | 0% | 54% | 18% | 26% | 7% | 0% | 0% | 0% | 28% | 0% |
| Cc1ccc(NC(=O)c2ccc(Cl)cc2)cc1-c1ccc(C(=O)Nc2ccncc2)cc1 [GSK1398467] | 0% | 14% | 0% | 18% | 11% | 8% | 9% | 22% | 0% | 0% | 0% | 12% | 0% | 34% | 3% | 0% | 0% | 89% | 36% | 0% |
| Fc1ccc(-c2nn3cccc(F)c3c2-c2ccncc2)cc1 [GW475620] | 0% | 30% | 69% | 94% | 96.2% | 16% | 2% | 24% | 11% | 9% | 0% | 0% | 0% | 5% | 0% | 0% | 10% | 47% | 39% | 15% |
| Cc1cnc(N)c(/C=C/c2cncc(C(=O)NCCc3ccc(Cl)cc3Cl)c2)c1.Cl [GSK190937] | 0% | 0% | 0% | 34% | 20% | 24% | 2% | 3% | 0% | 0% | 0% | 10% | 7% | 11% | 4% | 0% | 23% | – | 79% | 25% |
| O=C(Nc1n[nH]c2nc(-c3cccs3)c(Br)cc12)C1CCCC1 [SB-743341] | 9% | 13% | 27% | 0% | 0% | 0% | 0% | 0% | 10% | 17% | 49% | 0% | 3% | 3% | 0% | 7% | 22% | 27% | 0% | 0% |
| CNc1nc(-c2ccc3c(N)n[nH]c3c2)cc(N2C[C@@H](C(=O)Nc3ccccc3)CC[C@H]2C)n1 [GSK2298859] | 0% | 6% | 0% | 15% | 36% | 16% | 0% | 28% | 2% | 3% | 0% | 11% | 30% | 43% | 53% | 11% | 76% | 6% | 8% | 11% |
| CCc1ccc(-c2ccc3c(c2)-c2n[nH]cc2S(=O)(=O)N3C)cc1 | 0% | 0% | 0% | 32% | 0% | 0% | 0% | 0% | 0% | 0% | 0% | 24% | 7% | 0% | 34% | 0% | 13% | 0% | 9% | 0% |
| COC(=O)c1cccc(NC(=O)NC2CCN(c3ccnc(Nc4ccc(OC)cc4)n3)C2)c1 (stereo not shown) [GSK1379746] | 0% | 0% | 0% | 21% | 35% | 0% | 0% | 26% | 0% | 0% | 0% | 0% | 0% | 0% | 8% | 0% | 0% | 11% | 46% | 35% |
| COc1ccc(Nc2nccc(-c3ccc(NC(=O)c4cc5cc(F)ccc5[nH]4)cc3)n2)cc1 [GSK1229496] | 0% | 0% | 0% | 0% | 21% | 0% | 0% | 17% | 0% | 0% | 0% | 55% | 5% | 1% | 11% | 0% | 0% | 63% | 26% | 36% |
